# Assay outcomes: PubChem, National Center for Advancing Translational Sciences (NCATS)
# Shown are actives, neighbours in structure and some others; about 19% of the full set was active somewhere.
# TDP1 cell CPT = qHTS for Inhibitors of human tyrosyl-DNA phosphodiesterase 1 (TDP1): qHTS in cells in presence of CPT; hit rate 12% among 420,000; chicken DT40 Tdp1-/-;hTDP1 cells + 20 nM CPT, ATP luminescence, 48 h; Potency, µM (top dose mostly 46.2 µM), without a hit: at the highest dose activity change, negative = growth inhibition, usual class: inhibitors; also: nearly all actives have a fitted effect of over 55% in size
#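 Cell growth measured by CellTiter-Glo luminescence after a minimum 48 h, 37 C compound exposure with 20 nM CPT in Tdp1-knockout DT40 cells stably expressing hTDP1, seeded 400/well; qHTS titration format.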
# KB-V1 cytotox = qHTS assay for MDR1-selective chemotherapeutics: Primary screen using the drug-selected MDR subline cells KB-V1 | hit rate 3.4% among 400,000 | Potency, µM (highest dose often 46.1 µM), usual class: cytotoxic | KB-V1 MDR cells viability, CellTiter-Glo, 72 h; also: nearly all actives have a fitted effect of over 60% in size
#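 qHTS viability screen in drug-selected KB-V1 MDR cells: 72 h compound treatment at 37 degrees C, ATP luminescence end point.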
# HT1080 IDH1KD tx = qHTS for induction of synthetic lethality in tumor cells producing 2HG: qHTS for the HT-1080-IDH1KD cell line. HT-1080 IDH1 knockdown viability, ATP luminescence, 48 h. Potency, µM (top dose mostly 46.1 µM), for inactives: top-dose activity, negative = toxicity, usual class: cytotoxic. hit rate 2% among 360,000;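 also: 0% = DMSO wells and -100% = cell-free medium wells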
#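 IDH1KD HT-1080 cells, 750/well, RPMI + 5% FBS; compound pinned after 2 h settling; 48 h, 37 °C; CellTiter-Glo luminescence; % activity normalised to DMSO and no-cell wells; curves fitted, classed by r2 and efficacy.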
# DT40 TDP1 no CPT = qHTS for Inhibitors of human tyrosyl-DNA phosphodiesterase 1 (TDP1): qHTS in cells in absence of CPT; DT40 Tdp1-/- hTDP1 cells, no CPT, ATP luminescence, 48 h; Potency, µM (doses to about 46.2 µM), without a hit: top-dose activity change, negative = growth inhibition, most hits filed as inhibitors; hit rate 15% among 420,000; AID 686978, 2013; also: nearly all actives have a fitted effect of over 55% in size
#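 DT40 Tdp1-/-;hTDP1 cells, no CPT (DMSO vehicle only), 400 cells/well; compounds pin-transferred; ≥48 hr, 37 °C; CellTiter-Glo 30 min RT dark, luminescence read.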
# KB-3-1 cytotox = qHTS assay for MDR1-selective chemotherapeutics: Primary screen using the parental adenocarcinoma cell KB-3-1; Potency, µM (highest dose often 46.1 µM), usual class: cytotoxic; KB-3-1 viability, CellTiter-Glo ATP luminescence, 72 h; AID 1347075, 2019; hit rate 1.4% among 400,000; also: nearly all actives have a fitted effect of over 60% in size
#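 KB-3-1 cells, DMEM (no phenol red) + 10% FBS; compound by pin transfer, 72 h, 37 °C. Readout: CellTiter-Glo luminescence after 10 min. Data normalized, curve-fitted.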
# HT1080-NT tox = qHTS for induction of synthetic lethality in tumor cells producing 2HG: qHTS for the HT-1080-NT fibrosarcoma cell line | hit rate 1.6% among 360,000 | Potency, µM (titrated, usually from 46.1 µM), without a hit: at the top dose activity, negative = less viability, hits mostly cytotoxic | HT-1080-NT fibrosarcoma viability, CellTiter-Glo ATP luminescence, 48 h;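 also: NT is the 2HG producing partner of a matched IDH1 knockdown line; 0% = DMSO-treated cells and -100% = media-only wells without cells; nearly all actives have a fitted effect of over 55% in size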
#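 Luminescent CellTiter-Glo readout after 48 hours of compound exposure at 37 degrees C defined viability of HT-1080-NT cells. Activity was normalized to DMSO wells and cell-free media wells; concentration-response curves were fitted and assigned curve classes.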
# The depositor's hits bear a star; i = inactive; ? = inconclusive; / = no result given; [ ] = dose if it differs, or a comment. Calls follow the shape of the dose curve; as a rule, active = well fitted curve in the direction sought with a large enough effect; inconclusive = small, poorly fitted or top-dose-only effect, or another doubt; inactive = no such curve, though single readings can be large; an effect the other way counts as inactive or inconclusive. Unless noted, % is scaled to controls: 0 for no effect and ±100 for the full control effect; potency is read from the fitted curve at half-maximal effect.
SMILES,TDP1 cell CPT,KB-V1 cytotox,HT1080 IDH1KD tx,DT40 TDP1 no CPT,KB-3-1 cytotox,HT1080-NT tox
CCC1CCCCN1C(=O)c1ccc(OC2CCN(C(=O)C3CC3)CC2)cc1 (centres undefined),?,i,-1%,?,i,-2%
C#CCn1c(=NC(=O)c2ccc(S(=O)(=O)N3CCCc4ccccc43)cc2)sc2cc(S(N)(=O)=O)ccc21,13µM*,i,-15%,15µM*,?,-9%
COC(=O)c1ccc2nc(-c3ccc(C)cc3)c(Cc3ccc(C)cc3)n2c1,?,i,11%,16µM*,i,11%
Cc1oc(-c2ccc(C(=O)NCCC(C)C)cc2)nc1CS(=O)(=O)c1ccccc1,-23%,?,/,-18%,i,/
Cc1cc(N2C(=O)C(O)=C(C(=O)c3ccc(C)o3)C2c2cccs2)no1 (centres undefined),?,5.2µM*,-26%,?,?,-21%
COc1ccc(N(C)S(=O)(=O)c2cccc(C(=O)Nc3ccc4c(c3)OCCO4)c2)cc1,16µM*,i,-10%,15µM*,i,-2%
Cc1ccccc1CNC(=O)c1ccc(CN2CC(=O)N3CCCCC3C2=O)cc1 (centres undefined),-9%,i,/,-7%,i,/
CCCc1n(CC(O)COC2CCCCC2)c2ccccc2[n+]1C (centres undefined),7.3µM*,i,-17%,3.7µM*,?,-6%
Cc1cccc(C)c1Nc1nc2ccccc2nc1NS(=O)(=O)c1ccccc1,?,i,/,-15%,i,/
Cc1ccc(S(=O)(=O)c2c(C)nn(C(C)(C)C)c2OC(=O)c2cccs2)cc1,-9%,i,26µM*,-23%,i,23µM*
Nc1ccc(-c2nc3ccccc3o2)cc1,-9%,i,0%,-1%,i,-6%
COC(=O)[C@]12CCCCC=C1N(CCc1ccc(OC)c(OC)c1)C(=O)[C@H](CC(=O)NCC13CC4CC(CC(C4)C1)C3)C2,?,18µM*,?,?,?,?
COc1ccc(C=C2C(=O)OC(C)(C)OC2=O)cc1OC,-1%,i,-1%,-10%,i,-2%
O=C(COC(=O)c1cc([N+](=O)[O-])ccc1Cl)NC1CCCC1,-19%,i,12%,16%,?,6%
Cc1sc(N)nc1-c1cccs1,0%,i,-9%,-8%,i,-9%
CC(C)(C)NC(=O)c1ccc2c(c1)C1C3CCC(C3)C1C(c1ccccc1)N2 (centres undefined),13µM*,i,-4%,12µM*,i,-25%
CC(C)c1nc2c(c(=O)c3ccccc3n2C)c(=O)n1CCc1ccccc1,?,?,0%,9.2µM*,i,-6%
CCOC(=O)[C@]12CCC=C1N(Cc1cccc3ccccc13)C(=O)[C@H](CC(=O)NCc1ccccc1)C2,?,?,-26%,?,i,-13%
COc1ccc(C2Nc3cccc4cccc(c34)N2)cc1,21µM*,i,-1%,?,i,3%
CCOc1ccccc1N1CCN(Cc2cnc(-c3ccccc3)[nH]2)CC1,?,i,-17%,23µM*,i,-4%
COc1ccccc1CNc1ccc(-c2nc(-c3cccc(C)c3)no2)cc1[N+](=O)[O-],-1%,i,/,-15%,i,/
C=CCc1cccc(CNc2nc3ccccc3n2C(C)C)c1O,?,?,11µM*,?,i,?
CCOc1ccc(CCNC(=O)CSc2nn(-c3ccc(C)c(Cl)c3)c(=S)s2)cc1OCC,?,6.5µM*,13%,?,i,9%
Cc1ccc(-c2ccc(CN3C(C(C)C)C(=O)N(Cc4cn(CCC5OCCO5)nn4)CCS3(=O)=O)cc2)c(C)c1 (centres undefined),9.2µM*,?,23µM*,18µM*,?,?
COc1ccc(-n2c(=O)c(-c3cccc(F)c3)nc3cncnc32)cc1,-1%,/,/,2%,/,/
SMILES,TDP1 cell CPT,KB-V1 cytotox,HT1080 IDH1KD tx,DT40 TDP1 no CPT,KB-3-1 cytotox,HT1080-NT tox
Cc1ccccc1C(=O)N1CCc2ccccc2C1,-2%,i,-4%,-3%,i,2%
COc1ccc(N(CC(=O)NC2CCCC2)C(=O)Cn2nnc(-c3ccc(C)cc3)n2)cc1OC,-12%,13µM*,1%,-9%,i,-1%
Cc1ccc(N)c(C(=O)CCCCC(=O)O)c1,2%,i,7%,0%,i,8%
CC(NC(=O)c1ccco1)c1nnc2n1CCN(Cc1ccc(N3CCCC3)cc1)CC2 (centres undefined),-4%[9.04 µM],/,/,-18%,/,/
CCNC(=O)C[C@@H]1CC[C@H]2[C@@H](COC[C@H](O)CN2C(=O)C2CC2)O1,9%,i,17%,4%,i,?
FC(F)(F)c1cccc(Oc2nc(-c3ccccc3)nnc2C(F)(F)F)c1,-20%,i,0%,?,i,-3%
CC(C)c1ccc(NC(=O)CSc2nc(=O)n(Cc3ccccn3)c3c2CCC3)cc1,23µM*,/,/,18µM*,/,/
Cc1c(C(=O)Nc2ccc3c(c2)CCC3)cccc1[N+](=O)[O-],1%,i,8%,?,i,5%
COc1cccc(Nc2sc(C(=O)c3ccc(Cl)cc3)c(N)c2C(=O)NCc2ccc(C)cc2)c1,2.9µM*,/,/,4.6µM*,/,/
CCC(c1nnnn1Cc1ccco1)N(Cc1cc2cc(C)cc(C)c2[nH]c1=O)CC1CCCO1 (centres undefined),15µM*,i,4%,18µM*,i,-1%
O=C(N/N=C/c1ccco1)c1ccc(NC(=O)c2ccc(Cl)cc2)cc1,1%,i,-3%,-1%,i,13%
